{"source": "the supplement of paper PMC4466140", "binders": {"B1": {"name": "unnamed (peptide)", "chain": "PLRRTVMSLPGNHDI"}}}
{"molecular_target": "CaNbp2", "assay": "SPOT peptide array binding signal intensity (averaged, normalized) (arbitrary units (background-subtracted, floor 0; scale differs between SH3 domains)); higher = stronger binding of the SH3 domain to the peptide", "procedure,_shortened": "(§1)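 Cellulose membranes carried synthetic 15-mer peptides with cysteines swapped for serines. These were incubated overnight at 4°C with 10 μg/ml of GST-fused SH3 domains from four yeast species in TBS-based blocking buffer. Binding signal, detected with anti-GST antibody and quantified in Genespotter, is the normalized, background-subtracted spot intensity averaged over replicates, in arbitrary units specific to each domain.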"}
{"binder": "B1", "SPOT peptide array binding signal intensity": 1640}
{"molecular_target": "CaRvs167", "assay": "SPOT peptide array binding signal intensity (averaged, normalized) (arbitrary units (background-subtracted, floor 0; scale differs between SH3 domains)); higher = stronger binding of the SH3 domain to the peptide", "procedure,_shortened": "as §1"}
{"binder": "B1", "SPOT peptide array binding signal intensity": 110}
{"molecular_target": "CaRvs167-3", "assay": "SPOT peptide array binding signal intensity (averaged, normalized) (arbitrary units (background-subtracted, floor 0; scale differs between SH3 domains)); higher = stronger binding of the SH3 domain to the peptide", "procedure,_shortened": "as §1"}
{"binder": "B1", "SPOT peptide array binding signal intensity": 20}
{"molecular_target": "CaSho1", "assay": "SPOT peptide array binding signal intensity (averaged, normalized) (arbitrary units (background-subtracted, floor 0; scale differs between SH3 domains)); higher = stronger binding of the SH3 domain to the peptide", "procedure,_shortened": "as §1"}
{"binder": "B1", "SPOT peptide array binding signal intensity": 837}
{"molecular_target": "CaSla1-D1-D2", "assay": "SPOT peptide array binding signal intensity (averaged, normalized) (arbitrary units (background-subtracted, floor 0; scale differs between SH3 domains)); higher = stronger binding of the SH3 domain to the peptide", "procedure,_shortened": "as §1"}
{"binder": "B1", "SPOT peptide array binding signal intensity": 247}
{"molecular_target": "CaSla1-D3", "assay": "SPOT peptide array binding signal intensity (averaged, normalized) (arbitrary units (background-subtracted, floor 0; scale differs between SH3 domains)); higher = stronger binding of the SH3 domain to the peptide", "procedure,_shortened": "as §1"}
{"binder": "B1", "SPOT peptide array binding signal intensity": 60.2}
{"molecular_target": "ScAbp1", "assay": "SPOT peptide array binding signal intensity (averaged, normalized) (arbitrary units (background-subtracted, floor 0; scale differs between SH3 domains)); higher = stronger binding of the SH3 domain to the peptide", "procedure,_shortened": "as §1"}
{"binder": "B1", "SPOT peptide array binding signal intensity": 205}
{"molecular_target": "ScBbc1", "assay": "SPOT peptide array binding signal intensity (averaged, normalized) (arbitrary units (background-subtracted, floor 0; scale differs between SH3 domains)); higher = stronger binding of the SH3 domain to the peptide", "procedure,_shortened": "as §1"}
{"binder": "B1", "SPOT peptide array binding signal intensity": 13}
{"molecular_target": "ScBem1-D1", "assay": "SPOT peptide array binding signal intensity (averaged, normalized) (arbitrary units (background-subtracted, floor 0; scale differs between SH3 domains)); higher = stronger binding of the SH3 domain to the peptide", "procedure,_shortened": "as §1"}
{"binder": "B1", "SPOT peptide array binding signal intensity": 1.5}
{"molecular_target": "ScBzz1-D1", "assay": "SPOT peptide array binding signal intensity (averaged, normalized) (arbitrary units (background-subtracted, floor 0; scale differs between SH3 domains)); higher = stronger binding of the SH3 domain to the peptide", "procedure,_shortened": "as §1"}
{"binder": "B1", "SPOT peptide array binding signal intensity": 4.75}
{"molecular_target": "ScBzz1-D2", "assay": "SPOT peptide array binding signal intensity (averaged, normalized) (arbitrary units (background-subtracted, floor 0; scale differs between SH3 domains)); higher = stronger binding of the SH3 domain to the peptide", "procedure,_shortened": "as §1"}
{"binder": "B1", "SPOT peptide array binding signal intensity": 5.75}
{"molecular_target": "ScCyk3", "assay": "SPOT peptide array binding signal intensity (averaged, normalized) (arbitrary units (background-subtracted, floor 0; scale differs between SH3 domains)); higher = stronger binding of the SH3 domain to the peptide", "procedure,_shortened": "as §1"}
{"binder": "B1", "SPOT peptide array binding signal intensity": 15}
{"molecular_target": "ScFus1", "assay": "SPOT peptide array binding signal intensity (averaged, normalized) (arbitrary units (background-subtracted, floor 0; scale differs between SH3 domains)); higher = stronger binding of the SH3 domain to the peptide", "procedure,_shortened": "as §1"}
{"binder": "B1", "SPOT peptide array binding signal intensity": 407}
{"molecular_target": "ScHof1", "assay": "SPOT peptide array binding signal intensity (averaged, normalized) (arbitrary units (background-subtracted, floor 0; scale differs between SH3 domains)); higher = stronger binding of the SH3 domain to the peptide", "procedure,_shortened": "as §1"}
{"binder": "B1", "SPOT peptide array binding signal intensity": "≤ 0"}
{"molecular_target": "ScHse1", "assay": "SPOT peptide array binding signal intensity (averaged, normalized) (arbitrary units (background-subtracted, floor 0; scale differs between SH3 domains)); higher = stronger binding of the SH3 domain to the peptide", "procedure,_shortened": "as §1"}
{"binder": "B1", "SPOT peptide array binding signal intensity": 288}
{"molecular_target": "ScLsb1", "assay": "SPOT peptide array binding signal intensity (averaged, normalized) (arbitrary units (background-subtracted, floor 0; scale differs between SH3 domains)); higher = stronger binding of the SH3 domain to the peptide", "procedure,_shortened": "as §1"}
{"binder": "B1", "SPOT peptide array binding signal intensity": 14.5}
{"molecular_target": "ScLsb2", "assay": "SPOT peptide array binding signal intensity (averaged, normalized) (arbitrary units (background-subtracted, floor 0; scale differs between SH3 domains)); higher = stronger binding of the SH3 domain to the peptide", "procedure,_shortened": "as §1"}
{"binder": "B1", "SPOT peptide array binding signal intensity": "≤ 0"}
{"molecular_target": "ScLsb3", "assay": "SPOT peptide array binding signal intensity (averaged, normalized) (arbitrary units (background-subtracted, floor 0; scale differs between SH3 domains)); higher = stronger binding of the SH3 domain to the peptide", "procedure,_shortened": "as §1"}
{"binder": "B1", "SPOT peptide array binding signal intensity": 52}
{"molecular_target": "ScLsb4", "assay": "SPOT peptide array binding signal intensity (averaged, normalized) (arbitrary units (background-subtracted, floor 0; scale differs between SH3 domains)); higher = stronger binding of the SH3 domain to the peptide", "procedure,_shortened": "as §1"}
{"binder": "B1", "SPOT peptide array binding signal intensity": 60}
{"molecular_target": "ScMyo3", "assay": "SPOT peptide array binding signal intensity (averaged, normalized) (arbitrary units (background-subtracted, floor 0; scale differs between SH3 domains)); higher = stronger binding of the SH3 domain to the peptide", "procedure,_shortened": "as §1"}
{"binder": "B1", "SPOT peptide array binding signal intensity": "≤ 0"}
{"molecular_target": "ScMyo5", "assay": "SPOT peptide array binding signal intensity (averaged, normalized) (arbitrary units (background-subtracted, floor 0; scale differs between SH3 domains)); higher = stronger binding of the SH3 domain to the peptide", "procedure,_shortened": "as §1"}
{"binder": "B1", "SPOT peptide array binding signal intensity": "≤ 0"}
{"molecular_target": "ScNbp2", "assay": "SPOT peptide array binding signal intensity (averaged, normalized) (arbitrary units (background-subtracted, floor 0; scale differs between SH3 domains)); higher = stronger binding of the SH3 domain to the peptide", "procedure,_shortened": "as §1"}
{"binder": "B1", "SPOT peptide array binding signal intensity": 584}
{"molecular_target": "ScPex13", "assay": "SPOT peptide array binding signal intensity (averaged, normalized) (arbitrary units (background-subtracted, floor 0; scale differs between SH3 domains)); higher = stronger binding of the SH3 domain to the peptide", "procedure,_shortened": "as §1"}
{"binder": "B1", "SPOT peptide array binding signal intensity": 177}
{"molecular_target": "ScRvs167", "assay": "SPOT peptide array binding signal intensity (averaged, normalized) (arbitrary units (background-subtracted, floor 0; scale differs between SH3 domains)); higher = stronger binding of the SH3 domain to the peptide", "procedure,_shortened": "as §1"}
{"binder": "B1", "SPOT peptide array binding signal intensity": 51.9}
{"molecular_target": "ScSho1", "assay": "SPOT peptide array binding signal intensity (averaged, normalized) (arbitrary units (background-subtracted, floor 0; scale differs between SH3 domains)); higher = stronger binding of the SH3 domain to the peptide", "procedure,_shortened": "as §1"}
{"binder": "B1", "SPOT peptide array binding signal intensity": 909}
{"molecular_target": "ScSla1-D1-D2", "assay": "SPOT peptide array binding signal intensity (averaged, normalized) (arbitrary units (background-subtracted, floor 0; scale differs between SH3 domains)); higher = stronger binding of the SH3 domain to the peptide", "procedure,_shortened": "as §1"}
{"binder": "B1", "SPOT peptide array binding signal intensity": 305}
{"molecular_target": "ScSla1-D3", "assay": "SPOT peptide array binding signal intensity (averaged, normalized) (arbitrary units (background-subtracted, floor 0; scale differs between SH3 domains)); higher = stronger binding of the SH3 domain to the peptide", "procedure,_shortened": "as §1"}
{"binder": "B1", "SPOT peptide array binding signal intensity": 404}
{"molecular_target": "SpAbp1-D1", "assay": "SPOT peptide array binding signal intensity (averaged, normalized) (arbitrary units (background-subtracted, floor 0; scale differs between SH3 domains)); higher = stronger binding of the SH3 domain to the peptide", "procedure,_shortened": "as §1"}
{"binder": "B1", "SPOT peptide array binding signal intensity": 671}
{"molecular_target": "SpBbc1", "assay": "SPOT peptide array binding signal intensity (averaged, normalized) (arbitrary units (background-subtracted, floor 0; scale differs between SH3 domains)); higher = stronger binding of the SH3 domain to the peptide", "procedure,_shortened": "as §1"}
{"binder": "B1", "SPOT peptide array binding signal intensity": 1.5}
{"molecular_target": "SpBzz1-D1", "assay": "SPOT peptide array binding signal intensity (averaged, normalized) (arbitrary units (background-subtracted, floor 0; scale differs between SH3 domains)); higher = stronger binding of the SH3 domain to the peptide", "procedure,_shortened": "as §1"}
{"binder": "B1", "SPOT peptide array binding signal intensity": 243}
{"molecular_target": "SpBzz1-D2", "assay": "SPOT peptide array binding signal intensity (averaged, normalized) (arbitrary units (background-subtracted, floor 0; scale differs between SH3 domains)); higher = stronger binding of the SH3 domain to the peptide", "procedure,_shortened": "as §1"}
{"binder": "B1", "SPOT peptide array binding signal intensity": 7.25}
{"molecular_target": "SpCyk3", "assay": "SPOT peptide array binding signal intensity (averaged, normalized) (arbitrary units (background-subtracted, floor 0; scale differs between SH3 domains)); higher = stronger binding of the SH3 domain to the peptide", "procedure,_shortened": "as §1"}
{"binder": "B1", "SPOT peptide array binding signal intensity": 0.5}
{"molecular_target": "SpHof1", "assay": "SPOT peptide array binding signal intensity (averaged, normalized) (arbitrary units (background-subtracted, floor 0; scale differs between SH3 domains)); higher = stronger binding of the SH3 domain to the peptide", "procedure,_shortened": "as §1"}
{"binder": "B1", "SPOT peptide array binding signal intensity": 10}
{"molecular_target": "SpHof1-2", "assay": "SPOT peptide array binding signal intensity (averaged, normalized) (arbitrary units (background-subtracted, floor 0; scale differs between SH3 domains)); higher = stronger binding of the SH3 domain to the peptide", "procedure,_shortened": "as §1"}
{"binder": "B1", "SPOT peptide array binding signal intensity": 24.2}
{"molecular_target": "SpHof1-3", "assay": "SPOT peptide array binding signal intensity (averaged, normalized) (arbitrary units (background-subtracted, floor 0; scale differs between SH3 domains)); higher = stronger binding of the SH3 domain to the peptide", "procedure,_shortened": "as §1"}
{"binder": "B1", "SPOT peptide array binding signal intensity": 261}
{"molecular_target": "SpHse1", "assay": "SPOT peptide array binding signal intensity (averaged, normalized) (arbitrary units (background-subtracted, floor 0; scale differs between SH3 domains)); higher = stronger binding of the SH3 domain to the peptide", "procedure,_shortened": "as §1"}
{"binder": "B1", "SPOT peptide array binding signal intensity": 788}
{"molecular_target": "SpLsb1", "assay": "SPOT peptide array binding signal intensity (averaged, normalized) (arbitrary units (background-subtracted, floor 0; scale differs between SH3 domains)); higher = stronger binding of the SH3 domain to the peptide", "procedure,_shortened": "as §1"}
{"binder": "B1", "SPOT peptide array binding signal intensity": 2.25}
{"molecular_target": "SpLsb4", "assay": "SPOT peptide array binding signal intensity (averaged, normalized) (arbitrary units (background-subtracted, floor 0; scale differs between SH3 domains)); higher = stronger binding of the SH3 domain to the peptide", "procedure,_shortened": "as §1"}
{"binder": "B1", "SPOT peptide array binding signal intensity": 258}
{"molecular_target": "SpMyo1", "assay": "SPOT peptide array binding signal intensity (averaged, normalized) (arbitrary units (background-subtracted, floor 0; scale differs between SH3 domains)); higher = stronger binding of the SH3 domain to the peptide", "procedure,_shortened": "as §1"}
{"binder": "B1", "SPOT peptide array binding signal intensity": 2.5}
{"molecular_target": "SpNbp2", "assay": "SPOT peptide array binding signal intensity (averaged, normalized) (arbitrary units (background-subtracted, floor 0; scale differs between SH3 domains)); higher = stronger binding of the SH3 domain to the peptide", "procedure,_shortened": "as §1"}
{"binder": "B1", "SPOT peptide array binding signal intensity": 392}
{"molecular_target": "SpPex13", "assay": "SPOT peptide array binding signal intensity (averaged, normalized) (arbitrary units (background-subtracted, floor 0; scale differs between SH3 domains)); higher = stronger binding of the SH3 domain to the peptide", "procedure,_shortened": "as §1"}
{"binder": "B1", "SPOT peptide array binding signal intensity": 40}
{"molecular_target": "SpRvs167", "assay": "SPOT peptide array binding signal intensity (averaged, normalized) (arbitrary units (background-subtracted, floor 0; scale differs between SH3 domains)); higher = stronger binding of the SH3 domain to the peptide", "procedure,_shortened": "as §1"}
{"binder": "B1", "SPOT peptide array binding signal intensity": 48.8}
{"molecular_target": "SpSla1-D1-D2", "assay": "SPOT peptide array binding signal intensity (averaged, normalized) (arbitrary units (background-subtracted, floor 0; scale differs between SH3 domains)); higher = stronger binding of the SH3 domain to the peptide", "procedure,_shortened": "as §1"}
{"binder": "B1", "SPOT peptide array binding signal intensity": 1.5}
{"molecular_target": "SpSla1-D3", "assay": "SPOT peptide array binding signal intensity (averaged, normalized) (arbitrary units (background-subtracted, floor 0; scale differs between SH3 domains)); higher = stronger binding of the SH3 domain to the peptide", "procedure,_shortened": "as §1"}
{"binder": "B1", "SPOT peptide array binding signal intensity": 126}
